# Bioassay records: PubChem BioAssay, several laboratories
# CR mimetic SO: reduction of superoxide in aged yeast, primary screen, HTS. S. cerevisiae aged cells, superoxide DHE fluorescence; stronger effect = lower value. superoxide response (% of plate mean), % at 10 µM. hit rate 0.18% among 330,000. AID 2690, 2010;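 active = superoxide response under a set limit, about three screen SD below normal, cut at about 65% in these data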;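 note: yeast aged for seven days with compound at 30 °C before DHE staining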
# Platelet DG rel: inhibitors of platelet dense granule secretion, primary screen, cell-based, MLPCN, human platelets. human platelet-rich plasma, SFLLRN dense granule ATP release, luminescence. hit rate 0.22% among 300,000. inhibition, %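 (compounds screened at 7.5 µM in platelet-rich plasma)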;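 active = mean replicate score, as percent of positive control, at or above 50; inconclusive = mean below 50 but at least one replicate at or above 50; inactive = mean and every replicate below 50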
# Calb FLC: C. albicans growth inhibition with fluconazole, primary screen, CaCi-2 strain, Alamar Blue fluorescence | C. albicans CaCi-2 (fluconazole-resistant clinical isolate) + fluconazole, 48 h | growth inhibition, % (concentration not given with the values) | hit rate 0.57% among 300,000;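 active = growth inhibition above about 58% in most replicates, limit read from the data, passing the limit was not always enough; inconclusive = exactly half the replicates above a set limit; inactive = most replicates below a set limit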;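 note: all wells also contain fluconazole at 8 µg/ml as a sub-toxic cotreatment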
# SKKanGAS inh: S. pyogenes SKKanGAS growth inhibitors in kanamycin, primary screen, streptokinase expression inhibitor project, SKKanGAS strain, BacTiter-Glo luminescence | 6 h | inhibition, % at 7.5 µM | hit rate 1.3% among 300,000 | AID 1662, 2009;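 active = mean replicate score, as percent of positive control median, at least 50; inconclusive = mean below 50 but one replicate at or above 50; inactive = mean and every replicate below 50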;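 note: strain carries kanamycin resistance gene driven by streptokinase promoter and grows in 40 µg/ml kanamycin; loss of luminescence reflects streptokinase promoter inhibition or plain growth inhibition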
# PolyA inhibitor: polyadenylation inhibitors in yeast reporter cells, primary screen, luminescence, S. cerevisiae | AID 1875, 2009 | S. cerevisiae SKY197-pL101 polyadenylation reporter, beta-gal luminescence; efflux-impaired pdr1/pdr3 knockout yeast; score 100 = 6 SD above DMSO | activity score, % at 12 µM | hit rate 0.02% among 300,000;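 active = lowest replicate activity score at least 50, where 100 means six control SD above control mean; inconclusive = lowest score under 50 but half or more replicates reach 50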;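 note: yeast exposed to compound for 9 h at 30 °C; higher score means more reporter readthrough which indicates perturbed polyadenylation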
# Superoxide pick: superoxide lowering in aged yeast cells, confirmation, cherry picked compounds. hit rate 1% among 850. shares compounds with CR mimetic SO. superoxide response (% of plate), % at 10 µM. S. cerevisiae aging, superoxide DHE fluorescence; stronger effect = lower value;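 active = superoxide signal below 65% of the plate average of sample wells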;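 note: cells aged with compound for 7 days at 30 degrees C before staining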
# DHE counter: DHE quenching or ROS scavenging interference in aged yeast, artefact control for yeast caloric restriction mimetic project, S. cerevisiae BY4741, flow cytometry; shares compounds with CR mimetic SO; DHE fluorescence; stronger effect = lower value; fluorescence response, % at 10 µM; 850 tested, under 10 active; AID 435000, 2010;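 active = fluorescence response below 15%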;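 note: lower means stronger quenching of DHE signal or ROS scavenging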
# Hits are given with their value; n = inactive; u = inconclusive; x = no result given; ! = repeats disagree. This is a sample that favours compounds with a hit; in the whole collection about 2% have one here.
SMILES,CR mimetic SO,Platelet DG rel,Calb FLC,SKKanGAS inh,PolyA inhibitor,Superoxide pick,DHE counter
Cc1cc(C)n(-c2nnc(NC34CC5CC(CC(C5)C3)C4)nn2)n1,64,n,n,n,n,n,n
CC(=O)c1cccc(NC(=O)CSc2ccc(-c3ccccn3)nn2)c1,n,n,n,n,n,x,x
CC1CCN(S(=O)(=O)c2ccc(C(=O)Nc3nnc(-c4ccccn4)o3)cc2)CC1,n,n,u,n,n,n,n
Cc1ccc(NC(=O)CSc2ccc(-c3ccccn3)nn2)cc1F,n,n,n,n,n,n,n
O=S(=O)(c1cccc2nsnc12)N1CCc2ccccc21,x,n,u,n,n,x,x
CCOc1ccccc1C(=O)N(Cc1sccc1C)C1CCS(=O)(=O)C1 (stereo unspecified),n,n,n,n,n,x,x
NC(=O)CCn1c2ccccc2c2ccccc21,n,n,n,n,n,n,n
COc1cc(NC(=O)CSc2ccc(-c3ccccn3)nn2)cc(OC)c1,n,n,n,n,n,n,n
CCn1c(SCC(=O)c2ccc(O)c(O)c2)nnc1-c1ccc(C)cc1,n,n,n,n,n,x,x
COc1ccccc1C1CCN(C(=O)c2ccc(Cl)cc2)CC1,37,n,n,n,n,n,n
Cc1ccccc1NC(=O)Cc1nnc(SCC(=O)NC2=NCCS2)n1C,n,n,n,n,n,x,x
CCCCCCCCSc1nnc(-c2ccc(OC)cc2)o1,n,n,n,n,n,n,n
CCc1ccccc1NC(=O)CSc1nnc(-c2cc(C)[nH]n2)n1N,n,n,n,n,n,x,x
COC(=O)c1cccc(NS(=O)(=O)c2ccc(OC)c(C(=O)N3CCOCC3)c2)c1C,n,n,n,n,n,x,x
COc1cccc(NS(=O)(=O)c2ccc3c(c2)CC(=O)N3)c1,n,x,x,x,x,x,x
O=C(Nc1ccccn1)c1ccc(C(=O)c2ccccc2)cc1,n,n,x,n,n,x,x
CCOC(=O)C1CCN(C(=O)COc2ccc(C(=O)c3ccccc3)cc2)CC1,64,x,x,x,x,n,n
COc1ccc(CN(C)Cc2c(O)ccc3cc(Br)ccc23)cc1OC,n,n,n,n,n,x,x
CNC(=O)c1c(NC(=O)c2ccc(S(=O)(=O)N(C)c3ccccc3)cc2)sc2c1CCN(C(C)C)C2,54,n,n,n,n,n,n
Cn1c(=O)c(C(=O)NNC(=O)c2ccccc2F)c(O)c2ccccc21,64,n,n,61,n,n,n
N#CCc1nn(-c2ccccc2)c2ncnc(N)c12,n,n,n,n,n,n,n
C=C(C)CNC(=S)NNC(=O)CCn1c2ccccc2c2ccccc21,n,n,n,n,n,n,n
Cc1ccc(-c2nc(N)n(S(C)(=O)=O)n2)cc1,65,n,n,n,n,n,n
C=C(C)CNC(=S)NNC(=O)CCn1c2ccc(Cl)cc2c2cc(Cl)ccc21,n,n,n,74,n,n,n
COc1ccc(C)cc1NC(=O)C1CCCN(S(=O)(=O)c2cccnc2)C1 (stereo unspecified),n,n,n,n,n,x,x
SMILES,CR mimetic SO,Platelet DG rel,Calb FLC,SKKanGAS inh,PolyA inhibitor,Superoxide pick,DHE counter
Cc1c(OC(C)C(=O)NCc2ccccn2)ccc2c3c(c(=O)oc12)CCCC3 (stereo unspecified),n,u,n,n,n,x,x
CN(NS(C)(=O)=O)c1ncc(C(F)(F)F)cc1Cl,n,n,n,n,n,x,x
CC(C)CCn1c2ccccc2c2cc(CC(N)=O)ccc21,n,n,n,n,n,n,n
O=C(NCc1ccco1)c1nn(-c2ccccc2)c(=O)c2ccccc12,62,n,n,n,n,n,n
COc1ccc(-c2nc3ccccc3c(=O)n2O)cc1,61,n,n,n,n,n,n
COC(=O)c1c(-c2c(Cl)cccc2Cl)noc1C(=O)NNC(=O)N(C)C,n,n,n,n,n,x,x
COc1ccc(CNC(=O)CCCn2nc(C)c3c(C)n(-c4ccc(C)cc4)nc3c2=O)cc1,n,n,n,n,n,x,x
